Measurements reported in publication PMC5540273 (PLoS ONE, 2017).
“And” between values parts separate entries of the source, which are not always exact repeats. Equal entries are not always repeated. Where two headings read alike, the source gives them in different places.

Columns and labels:
[1] = tested on: ABL2; conditions: concentration: 1 μM, replicates: in singlicate, n = 1
[2] = tested on: ACVR1B; conditions: concentration: 1 μM, replicates: in singlicate; n = 1
[3] = tested on: ACVR1; conditions: concentration: 1 μM, replicates: in singlicate; n = 1
[4] = tested on: ACVR2A; conditions: concentration: 1 μM, replicates: in singlicate; n = 1
[5] = tested on: ACVR2B; conditions: concentration: 1 μM, replicates: in singlicate; n = 1
[6] = tested on: ACVRL1; conditions: concentration: 1 μM, replicates: in singlicate; n = 1
[7] = tested on: T1, ADCK3; conditions: concentration: 1 μM, replicates: in singlicate, n = 1
T1 construct: gene CABC1

[8] = tested on: ADCK4; conditions: concentration: 1 μM, replicates: in singlicate, n = 1
[9] = tested on: AKT1; conditions: concentration: 1 μM, replicates: in singlicate; n = 1
[10] = tested on: AKT2; conditions: concentration: 1 μM, replicates: in singlicate, n = 1
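Also: KINOMEscan kinase panel screen.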

SMILES | %Inh [1] [%] | %Inh [2] [%] | %Inh [3] [%] | %Inh [4] [%] | %Inh [5] [%] | %Inh [6] [%] | %Inh [7] [%] | %Inh [8] [%] | %Inh [9] [%] | %Inh [10] [%] | %Inh ([1]; 1 µM) | %Inh ([7]; 1 µM) | %Inh ([8]; 1 µM) | %Inh ([10]; 1 µM)
Oc1ccc2ncnc(Nc3ccc(OCc4ccccc4)cc3)c2c1 [GI262866] | 7 | 0 | 0 | 0 | 9 | 0 | 0 | 0 | 0 | 9 | – | – | – | –
Nc1nccc2scc(-c3ccc4c(c3)CCN4C(=O)Cc3cc(F)ccc3F)c12 [GSK2587663] | 18 | 0 | 0 | 0 | 0 | 0 | 24 | 35 | 0 | 17 | – | – | – | –
COc1ccc(-c2oc3ncnc(N)c3c2-c2ccc(OC)cc2)cc1 [SB-589132] | 20 | 0 | 21 | 0 | 0 | 12 | 12 | 55 | 0 | 0 | – | – | – | –
CCC(CC)(CC)n1cnc2c(N)ncnc21 [SKF-97620] | 1 | 10 | 0 | 0 | 0 | 0 | 0 | 9 | 11 | 0 | – | – | – | –
Fc1cccc(COc2ccc(Nc3ncnc4cc[nH]c34)cc2Cl)c1 | 10 | 12 | 19 | 0 | 3 | 16 | 1 | 17 | 0 | 0 | – | – | – | –
Clc1cc(Nc2ncnc3cc[nH]c23)ccc1OCc1ccccn1 | 0 | 28 | 10 | 0 | 0 | 5 | 9 | 3 | 10 | 19 | – | – | – | –
COc1ccc(Nc2nccc(N3CCC(NC(=O)c4cccc(NC(C)=O)c4)C3)n2)cc1 (stereo not shown) [GSK1379732] | 0 | 0 | 6 | 0 | 0 | 2 | 8 | 36 | 0 | 14 | – | – | – | –
Fc1ccc(-c2ncn(CCCNCc3ccccc3)c2-c2ccncc2)cc1 | 12 | 10 | 2 | 0 | 0 | 17 | 0 | 0 | 19 | 12 | – | – | – | –
COc1cc2ncnc(Nc3ccc(OCc4ccccc4Br)c(Cl)c3)c2cc1OC.Cl [GI261590] | 16 | 0 | 0 | 0 | 4 | 0 | 22 | 37 | 0 | 5 | – | – | – | –
Fc1cccc(COc2ccc(Nc3ncnc4sc(-c5ccc[nH]5)cc34)cc2Cl)c1 [GW707818] | 0 | 2 | 9 | 5 | 16 | 4 | 1 | 24 | 0 | 7 | – | – | – | –
C[C@H]1CC[C@@H](C(=O)Nc2ccccc2)CN1c1cc(-c2ccc3c(N)n[nH]c3c2)nc(N)n1 [GSK2283293] | 15 | 0 | 0 | 0 | 0 | 0 | 11 | 40 | 0 | 6 | – | – | – | –
O=C(c1ccc(-c2cc(-c3c[nH]nc3-c3ccccn3)ccn2)cc1)N1CCCC1 [GW792479] | 0 | 77 | 0 | 11 | 22 | 0 | 27 | 0 | 2 | 0 | – | – | – | –
CSc1nn2c(=O)cc(N3CCOCC3)nc2n1Cc1cccc(Cl)c1Cl [GSK2347225] | 14 | 0 | 18 | 0 | 12 | 0 | 18 | 28 | 0 | 9 | – | – | – | –
Nc1nc(-c2ccc3c(N)n[nH]c3c2)cc(N2CCC[C@@H](C(=O)Nc3ccccc3)C2)n1.O=C(O)C(F)(F)F.O=C(O)C(F)(F)F [GSK2288359] | 0 | 0 | 0 | 0 | 0 | 0 | 0 | 11 | 0 | 7 | – | – | – | –
O=C(Nc1ccccc1F)NC1CCN(c2ccnc(Nc3ccc(F)cc3)n2)C1 (stereo not shown) [GSK1379722] | 9 | 0 | 25 | 0 | 0 | 0 | 20 | 40 | 0 | 13 | – | – | – | –
C[C@@H]1CCN(C(=O)CO)C[C@@H]1N(C)c1ncnc2[nH]ccc12 | 0 | 13 | 0 | 0 | 0 | 8 | 0 | 0 | 0 | 0 | – | – | – | –

SMILES | %Inh [1] [%] | %Inh [2] [%] | %Inh [3] [%] | %Inh [4] [%] | %Inh [5] [%] | %Inh [6] [%] | %Inh [7] [%] | %Inh [8] [%] | %Inh [9] [%] | %Inh [10] [%] | %Inh ([1]; 1 µM) | %Inh ([7]; 1 µM) | %Inh ([8]; 1 µM) | %Inh ([10]; 1 µM)
NC(=O)c1sc(-n2cnc3ccccc32)cc1OCc1ccccc1F [GSK1024306] | 8 | 0 | 0 | 0 | 2 | 0 | 5 | 7 | 0 | 0 | – | – | – | –
CC(C)N1CCC(n2cnc(-c3ccc(F)cc3)c2-c2ccnc(N)n2)CC1 [SB-223132] | 0 | 0 | 0 | 22 | 25 | 0 | 31 | 0 | 3 | 0 | – | – | – | –
CCCc1ccc(S(=O)(=O)NC2CCN(c3ccnc(Nc4ccc(OC)cc4)n3)C2)cc1 (stereo not shown) [GSK1379737] | 14 | 0 | 0 | 0 | 0 | 0 | 0 | 66 | 0 | 0 | – | – | – | –
Nc1n[nH]c2nnc(-c3ccccc3)cc12 [SB-517389] | 13 | 0 | 16 | 0 | 4 | 0 | 6 | 16 | 0 | 13 | – | – | – | –
FC(F)(F)c1ccc(-c2nn3ncccc3c2-c2ccnc(Nc3cccc(C(F)(F)F)c3)n2)cc1 [GW828205] | 16 | 24 | 0 | 6 | 19 | 10 | 23 | 0 | 0 | 0 | – | – | – | –
Cn1ccc2ncnc(Oc3ccc(NC(=O)Nc4cccnc4)c(Cl)c3)c21 | 11 | 0 | 0 | 0 | 0 | 0 | 0 | 0 | 0 | 8 | – | – | – | –
Cl.Cn1ccc(-c2cccc(Nc3ccnc4cc(-c5nccs5)ccc34)c2)n1 [GW525701] | 10 | 0 | 3 | 0 | 0 | 0 | 6 | 55 | 0 | 7 | – | – | – | –
Cl.c1ccc(Cn2ncc3cc(Nc4ncnc5ccccc45)ccc32)cc1 [GW273749] | 0 | 0 | 5 | 0 | 0 | 0 | 7 | 22 | 0 | 13 | – | – | – | –
Cn1ccc2ncnc(Nc3ccc(Oc4cccc(Cl)c4)c(Cl)c3)c21 | 16 | 28 | 0 | 0 | 17 | 0 | 1 | 0 | 22 | 7 | – | – | – | –
Cc1ccc(C)c(NC(=O)NCCNc2ccnc(Nc3ccc(F)cc3)n2)c1 [GSK1379878] | 0 | 0 | 0 | 0 | 0 | 0 | 0 | 10 | 0 | 0 | – | – | – | –
Nc1nc(-c2ccc3c(N)n[nH]c3c2)cc(N2CCCCC2)n1 [GSK2228768] | 12 | 0 | 0 | 0 | 0 | 0 | 0 | 6 | 0 | 0 | – | – | – | –
COc1ccc(-c2nc3n(c2-c2ccncc2)CCC3)cc1 [SKF-104493] | – | 19 | 0 | 0 | 0 | 0 | – | – | 0 | – | 5% and 0% | 0% and 6% | 12% and 6% | 0% and 3%
FC(F)(F)c1cc(Nc2nccc(-c3c(-c4ccc(Cl)cc4)nn4ncccc34)n2)ccc1Cl [GW829351] | 0 | 0 | 0 | 0 | 12 | 0 | 0 | 27 | 0 | 0 | – | – | – | –
CS(=O)(=O)CCNCc1ccc(-c2ccc3ncnc(Nc4ccc(OCc5ccccc5)c(Cl)c4)c3c2)o1.Cl [GW574783] | 0 | 0 | 2 | 4 | 22 | 0 | 23 | 20 | 46 | 21 | – | – | – | –
COC(=O)c1c(-c2ccccc2)c2cc(Cl)ccc2c(=O)n1Cc1ccc(S(C)(=O)=O)cc1 | 18 | 0 | 0 | 0 | 0 | 0 | 17 | 0 | 9 | 3 | – | – | – | –
